Rows were chosen to be rich in hits. Some 27% of all compounds tested hit in one or more screens of this group.
CYP2C9 inh: human CYP2C9 inhibition; CYP2C9 Supersomes, luciferin-H conversion, luminescence; inhibition, % at 5 µM; 20% of 96,000 active; AID 777;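 active means blocking of liver enzyme CYP2C9 beyond about 50% at 5 µM, limit read from the data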
sEH inh: soluble epoxide hydrolase (human) inhibition | recombinant human sEH enzymatic activity assay | inhibition, % at 2 µM | 0.34% of 91,000 active; in the data active means inhibition above about 80%
Target sequence (P34913 whole entry, looked up): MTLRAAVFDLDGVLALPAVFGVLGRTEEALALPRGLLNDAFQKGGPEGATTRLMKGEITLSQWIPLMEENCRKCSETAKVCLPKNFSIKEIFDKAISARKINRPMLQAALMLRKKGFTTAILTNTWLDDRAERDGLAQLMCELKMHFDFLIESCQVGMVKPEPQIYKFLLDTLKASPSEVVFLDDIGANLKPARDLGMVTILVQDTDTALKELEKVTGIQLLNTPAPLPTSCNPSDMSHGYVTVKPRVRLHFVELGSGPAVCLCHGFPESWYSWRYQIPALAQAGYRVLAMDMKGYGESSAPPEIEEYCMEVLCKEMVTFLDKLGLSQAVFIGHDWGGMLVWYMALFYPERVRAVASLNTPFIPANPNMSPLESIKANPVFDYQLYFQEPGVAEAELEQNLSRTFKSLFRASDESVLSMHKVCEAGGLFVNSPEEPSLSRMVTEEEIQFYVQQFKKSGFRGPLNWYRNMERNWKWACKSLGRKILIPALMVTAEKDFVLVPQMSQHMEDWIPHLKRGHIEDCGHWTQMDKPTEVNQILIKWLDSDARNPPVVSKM
CYP2C19 inhib: human CYP2C19 inhibition | P33261 | CYP2C19 Supersomes, luciferin-H EGE luminescence, 30 min | inhibition, % at 5 µM | 21% of 96,000 active | AID 778;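 active means CYP2C19 inhibition above a set limit at 5 µM in the primary screen, cut at about 50% in these data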
sEH act: soluble epoxide hydrolase (human) activation; activation, % at 2 µM; P34913; purified human sEH enzymatic activity, activator screen; 0.04% of 91,000 active; in the data active means activation above about 37%
CYP2C9 act: CYP2C9 (human) activation. AID 1024. recombinant CYP2C9, luciferin-H conversion, luminescence; stronger effect = higher value; factor 1 = untreated enzyme, 0 = blocked. 1.4% of 96,000 active. activation factor at 5 µM;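 active means activation factor of 2 or more for CYP2C9 at a 5 µM dose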
CYP2C19 activ: activators of human cytochrome P450 2C19. P33261. 96,000 tested, under 10 active. recombinant CYP2C19, luciferin-H EGE luminescence; stronger effect = higher value; 0 = fully inhibited enzyme, 1 = untreated enzyme. activation factor at 5 µM;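 active means activation factor of at least 2 at 5 µM in the primary screen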
Numbers stand for hits; - = inactive; . = no result shown.

SMILES | CYP2C9 inh | sEH inh | CYP2C19 inhib | sEH act | CYP2C9 act | CYP2C19 activ
Cc1ccc(CSCCNC(=O)CN2C(=O)c3ccccc3S2(=O)=O)cc1 | . | - | . | - | . | .
Cc1ccc(CNC(=O)C2CCCN(S(=O)(=O)c3cnc[nH]3)C2)cc1 (stereo unspecified) | 67.0 | - | 96.4 | - | - | -
CCOc1cc(CNCCSc2nnnn2C)cc(Br)c1OCc1ccccc1 | 81.4 | - | 93.6 | - | - | -
C=CCOC(=O)C1=C(C)NC(SCC(=O)N(CC)CC)=C(C#N)C1c1ccccc1 (stereo unspecified) | 90 | . | 97 | . | - | -
CCCCNC(=O)C(C#N)c1nc2ccccc2nc1N1CCN(c2ccccc2F)CC1 (stereo unspecified) | . | - | . | - | . | .
Cc1ccccc1NC(=O)CSC1=C(C#N)C(c2ccsc2)CC(=O)N1 (stereo unspecified) | - | - | - | - | - | -
CSc1nc2ccccc2n1CC(=O)Nc1cc(C(F)(F)F)ccc1N1CCOCC1 | 97 | - | 87 | - | - | -
COc1cc(S(=O)(=O)NCCN2CCOCC2)c(OC)cc1Cl | - | - | 65 | - | - | -
COC(=O)c1cc(Br)ccc1OC(=O)c1cccnc1 | - | - | - | - | - | -
Cc1ccc2c(c1)c(CC(=O)Nc1ccc(C)c(F)c1)c(C(=O)O)n2C | 84 | - | - | - | - | -
COC1(c2cc(-c3ccccc3)nc(N)n2)CCCCC1 | - | - | 53 | - | - | -
CCOc1ccc(NC(=O)CN(Cc2ccccc2)S(C)(=O)=O)cc1 | . | - | . | - | . | .
CC(=C/c1ccco1)/C=N/N1CCN(c2ccccc2)CC1 | - | - | 55.2 | - | - | -
Cn1c(=O)[nH]c(=O)c2c1nc(N1CCCCC1)n2CCOc1ccccc1 | - | - | - | - | - | -
CN(C(=O)c1cccc(Nc2ccc(-c3ccc4c(c3)OCCO4)nn2)c1)C1CCCCC1 | . | - | . | - | . | .
Cc1cc(OCC(=O)NCCN2CCOCC2)cc(C)c1Br | - | - | 99 | - | 2.1 | -
C=C(C)CSc1nncn1/N=C/c1ccc(OC)cc1 | 55.1 | - | 62.9 | - | - | -
O=C(c1cc2ccccc2oc1=O)N(Cc1cccs1)C1CCS(=O)(=O)C1 (stereo unspecified) | - | - | - | - | - | -
O=C(c1cccc(C(=O)N2CCN(c3ccccc3F)CC2)c1)N1CCN(c2ccccc2F)CC1 | 67 | . | 82 | . | - | -
O=C(NCc1ccco1)c1cnn2c(C(F)(F)F)cc(-c3ccccc3)nc12 | - | . | - | . | - | -
Cc1ccc(C)c(C(=O)NCc2ccncc2)c1 | 53.7 | - | - | - | - | -
COC(=O)CSC1=C(C#N)C(c2ccc(C(C)C)cc2)CC(=O)N1 (stereo unspecified) | - | - | - | - | - | -
CCOC(=O)c1ccc(NC(=O)CSc2nnc(COc3ccccc3)n2C)cc1 | - | - | - | - | - | -
COc1ccc(Cl)cc1C(=O)Nc1ccc(NC(=O)c2ccco2)cc1 | - | - | - | - | - | -
CN(C(=O)c1ccc(Cl)c(S(=O)(=O)N2CCOCC2)c1)c1ccccc1C(=O)O | - | - | - | - | - | -
SMILES | CYP2C9 inh | sEH inh | CYP2C19 inhib | sEH act | CYP2C9 act | CYP2C19 activ
CSc1cccc(NC(=O)CN(C)S(=O)(=O)c2ccc(C)cc2)c1 | - | - | 52 | - | - | -
Cc1nn(Cc2ccccc2Cl)c2sc(C(=O)OC3CCCC3=O)cc12 (stereo unspecified) | 84 | - | 98 | - | - | -
CCOC(=O)N1CCN(C(=O)c2ccc(N(Cc3ccccc3)S(C)(=O)=O)cc2)CC1 | 90 | - | 68 | - | - | -
CC(CCc1ccccc1)NC(=O)C1CCN(S(=O)(=O)c2cnc[nH]2)CC1 (stereo unspecified) | 93.1 | - | 74.7 | - | - | -
N#CC(C#N)=CC1=C2OC(c3ccccc3)=CC(c3ccccc3)=C2CCC1 | 79 | - | - | - | - | -
Cc1cccc(NC(=O)CN2NS(=O)(=O)c3ccccc3C2=O)c1 | 59 | - | - | - | - | -
CCN(CC)CCOc1ncnc2c1oc1ccccc12 | - | - | 66 | - | - | -
Cn1nc(C(=O)Nc2cccnc2)c2ccccc2c1=O | - | - | - | - | - | -
COC(=O)Cn1c(CN2CCN(c3ccc(F)cc3)CC2)nc2c1c(=O)n(C)c(=O)n2C | - | - | - | - | - | -
O=C(NCc1ccco1)c1ccccc1-c1nc(-c2ccccc2)no1 | 54.1 | - | - | - | - | -
CCOC(=O)c1nn(-c2ccc(Cl)cc2)c2nc(Nc3ccccc3)cc(=O)n12 | - | - | - | - | - | -
N#Cc1cc([N+](=O)[O-])c(-n2nnc3ccccc32)c([N+](=O)[O-])c1 | 65.8 | - | - | - | - | -
N#Cc1c(-c2ccccc2)c(-c2ccccc2)nn(CC(=O)NNC(=O)Nc2ccccc2)c1=O | 53 | - | - | - | - | -
C=CCN1CN(S(=O)(=O)c2cccs2)c2nc3ccccc3nc21 | - | - | 63 | - | - | -
CCc1ccc(S(=O)(=O)Nc2c(C)nn(C)c2C)cc1 | - | - | 84.5 | - | - | -
Cc1cc(C(=O)Nc2ccc(S(=O)(=O)Nc3nccs3)cc2)c(C)o1 | - | - | - | - | - | -
COc1ccc(C(=O)N2CCN(S(=O)(=O)c3ccc(Cl)cc3)CC2)cc1OC | - | - | - | - | - | -
CCCCCCNc1nc(NCc2ccco2)nc(OCC)n1 | 79 | - | 71 | - | - | -
Cc1ccccc1-n1c(C)nnc1SCC(=O)NCC1CCCO1 (stereo unspecified) | - | . | - | . | - | -
COCCn1c(SCC(=O)Nc2cccc(OC)c2)nnc1-c1ccc(Cl)cc1 | 67 | - | 94 | - | - | -
CN1CCN(CCN2CCn3c2nc2ccccc23)CC1 | - | - | - | - | - | -
COc1cccc(/C=N/Nc2nc(Nc3ccccc3)nc(-n3nc(C)cc3C)n2)c1O | 78.8 | - | 68.1 | - | - | -
Cc1nnc(NC(=O)C(C)Oc2ccc3c(C)cc(=O)oc3c2)s1 (stereo unspecified) | 94 | - | - | - | - | -
CCOc1ccccc1NC(=O)C1CCCN(C(=O)NCc2ccccc2)C1 (stereo unspecified) | - | - | 51 | - | - | -
CNc1cc(-n2nc(C)cc2-c2ccccc2)ncn1 | - | - | 61 | - | - | -
CCNS(=O)(=O)c1ccc(Br)c(OC)c1 | - | - | - | - | 2.2 | -
O=S(=O)(NC1=NCCC1)c1ccc(F)cc1 | - | - | - | - | - | -
COCCCn1c(SCC(=O)NCc2ccccc2)nc2ccccc2c1=O | . | - | . | - | . | .
Cc1snc(SCC(=O)c2ccc(Cl)cc2)c1C#N | - | - | - | - | - | -
